Assay [1] relates to Zika virus NS2B-NS3 protease (unlinked). The assay is described as follows: Optimization of GU AMC qHTS for Zika virus inhibitors: Unlinked NS2B-NS3 protease assay (AID 1347151). Also: nearly all actives have a fitted effect of over 80% in size. Also: potency is read from the fitted curve at half-maximal effect. An outline of the steps: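 Unlinked protease (25 nM final); buffer 10 mM Tris-HCl pH 8.0 + 0.01% Tween 20; AMC substrate; 15 min RT, dark; Δfluorescence normalized to no-inhibitor/no-enzyme controls; 4-parameter Hill fit.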
(Quantitative high-throughput screening tests each substance at several concentrations.)

Assay [2] has as its system Zika virus NS2B-NS3 protease. Put plainly: Primary screen GU AMC qHTS for Zika virus inhibitors (AID 1347154). Also: nearly all actives have a fitted effect of over 70% in size. Also: potency is read from the fitted curve at half-maximal effect. In short, it runs like this:
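Unlinked Zika NS2B hydrophilic domain/NS3 protease domain noncovalent complex (25 nM final) in 10 mM Tris-HCl pH 8.0, 0.01% Tween 20, with AMC peptide substrate. Fluorescence (ex 340, em 450 nm) change over 15 min, room temperature; percent inhibition fitted to 4-parameter Hill equation.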

Assay [3] is described as follows: qHTS of pediatric cancer cell lines to identify multiple opportunities for drug repurposing: Confirmatory screen for TC32 cells (AID 1347118).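 Also: cells exposed to compound for 48 h before the read; nearly all actives have a fitted effect of over 65% in size.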 Also: potency is read from the fitted curve at half-maximal effect. In short, it runs like this: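 Luminescent CellTiter-Glo read-out of metabolically active TC32 cells after 48 h compound exposure. Primary: MIPE 11-point, 0.78 nM–46 µM; NPC 8-point, 0.59 nM–46 µM. Confirmatory: 11-point dilutions.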

Assay [4] in a line: qHTS of pediatric cancer cell lines to identify multiple opportunities for drug repurposing: Confirmatory screen for control Hh wild type fibroblast cells (AID 1347121). Also: nearly all actives have a fitted effect of over 70% in size. In short, it runs like this:
(§1)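 Cells (500-1,000/well) in growth media were settled 5 h at 37 degrees C, then given compounds for 48 h. Viability was read as CellTiter-Glo luminescence. Primary runs used MIPE at 11 points (0.78 nM-46 µM) and NPC at 8 points (0.59 nM-46 µM); follow-ups used 11 points.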

Assay [5] can be described thus: qHTS of pediatric cancer cell lines to identify multiple opportunities for drug repurposing: Confirmatory screen for RD cells (AID 1347124).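 Also: cells exposed to compound for 48 h before viability readout; nearly all actives have a fitted effect of over 65% in size.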 An outline of the steps:
as §1

Assay [6] is described as follows: qHTS of pediatric cancer cell lines to identify multiple opportunities for drug repurposing: Confirmatory screen for Saos-2 cells (AID 1347127). Also: nearly all actives have a fitted effect of over 60% in size. Also: potency is read from the fitted curve at half-maximal effect. In short, it runs like this:
as §1

Assay [7] in a line: qHTS of pediatric cancer cell lines to identify multiple opportunities for drug repurposing: Confirmatory screen for OHS-50 cells (AID 1347128).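 Also: compound exposure lasted 48 h at 37 degrees C; nearly all actives have a fitted effect of over 55% in size.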 Also: potency is read from the fitted curve at half-maximal effect. In short, it runs like this:
as §1

A further assay concerns the target Furin (Homo sapiens) (UniProt P09958). The assay is described as follows: Furin counterscreen qHTS for Zika virus inhibitors (AID 1347149). Also: nearly all actives have a fitted effect of over 70% in size. Also: potency is read from the fitted curve at half-maximal effect. In short, it runs like this:
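Counterscreen measures cleavage of 2 microM BOC-RVRR-AMC, below its ~15 microM Km, by 5 nM full-length human furin at pH 7.0 after a 15-min compound preincubation. Inhibition derives from the 15-min fluorescence increase at 37C.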
For orientation: Counterscreens check selectivity or assay interference.

The nature of assay [8]: qHTS of pediatric cancer cell lines to identify multiple opportunities for drug repurposing: Confirmatory screen for SJ-GBM2 cells (AID 1347116). Also: nearly all actives have a fitted effect of over 60% in size. An outline of the steps: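 Viability measured as metabolically active cells via CellTiter-Glo luminescence following 48 hours of compound exposure, 11-point dilutions in confirmatory testing. 500-1,000 cells/well plated 5 hours before dosing; controls were DMSO and 2.3 µM bortezomib.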

Assay [9] is described as follows: qHTS of pediatric cancer cell lines to identify multiple opportunities for drug repurposing: Confirmatory screen for BT-37 cells (AID 1347117). Also: nearly all actives have a fitted effect of over 55% in size. An outline of the steps:
as §1

Assay [10] is described as follows: qHTS of pediatric cancer cell lines to identify multiple opportunities for drug repurposing: Confirmatory screen for Rh18 cells (AID 1347125). Also: nearly all actives have a fitted effect of over 55% in size. An outline of the steps: as §1
A short description of assay [11]: qHTS of pediatric cancer cell lines to identify multiple opportunities for drug repurposing: Confirmatory screen for SK-N-SH cells (AID 1347129).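 Also: cells exposed to compound for 48 h before viability read; nearly all actives have a fitted effect of over 60% in size.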 Also: potency is read from the fitted curve at half-maximal effect. An outline of the steps: as §1
The test system of assay [12] is Zika virus NS2B-NS3 protease (unlinked complex). Put plainly: Confirmatory screen GU AMC qHTS for Zika virus inhibitors (AID 1347153). Also: nearly all actives have a fitted effect of over 70% in size. In short, it runs like this:
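Noncovalent NS2B hydrophilic domain/NS3 protease complex (25 nM) in 10 mM Tris-HCl pH 8.0, 0.01% Tween 20 was preincubated 15 min at room temperature with compounds. Then 10 µM AMC substrate (Km 18.3 µM) was added; fluorescence was read over 15 min and fitted to a 4-parameter Hill equation.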

Assay [13] can be described thus: qHTS of pediatric cancer cell lines to identify multiple opportunities for drug repurposing: Confirmatory screen for NB-EBc1 cells (AID 1347115).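 Also: cells exposed to compound for 48 h before the viability read; nearly all actives have a fitted effect of over 45% in size.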 Also: potency is read from the fitted curve at half-maximal effect. An outline of the steps:
as §1

Assay [14] can be described thus: qHTS of pediatric cancer cell lines to identify multiple opportunities for drug repurposing: Confirmatory screen for Rh41 cells (AID 1347123). Also: potency is read from the fitted curve at half-maximal effect; nearly all actives have a fitted effect of over 60% in size. An outline of the steps:
as §1

Assay [15] is described as follows: qHTS of pediatric cancer cell lines to identify multiple opportunities for drug repurposing: Confirmatory screen for Rh30 cells (AID 1347126). Also: nearly all actives have a fitted effect of over 55% in size. Also: potency is read from the fitted curve at half-maximal effect. An outline of the steps: as §1
The nature of assay [16]: qHTS of pediatric cancer cell lines to identify multiple opportunities for drug repurposing: Confirmatory screen for MG 63 (6-TG R) cells (AID 1347119). An outline of the steps: as §1
Assay [17] concerns the target N-terminal Xaa-Pro-Lys N-methyltransferase 1 (Homo sapiens) (UniProt Q9BV86). The assay is described as follows: qHTS Assay for Inhibitors of N-terminal methyltransferase 1 (NTMT1): LOPAC validation of the NTMT1 SAHH-coupled ThioGlo3 Assay (AID 1347143). An outline of the steps:
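In this qHTS pilot against the LOPAC set, 125nM NTMT1 met compounds tested at multiple concentrations, and fluorescence was normalized to background.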

Results filed as inconclusive are left out. Activity calls are given as the source filed them. Calls follow the shape of the dose curve; as a rule, active = well fitted curve in the direction sought with a large enough effect; inconclusive = small, poorly fitted or top-dose-only effect, or another doubt; inactive = no such curve, though single readings can be large; an effect the other way counts as inactive or inconclusive.

Sequence of Furin (Homo sapiens) (P09958 whole entry, looked up): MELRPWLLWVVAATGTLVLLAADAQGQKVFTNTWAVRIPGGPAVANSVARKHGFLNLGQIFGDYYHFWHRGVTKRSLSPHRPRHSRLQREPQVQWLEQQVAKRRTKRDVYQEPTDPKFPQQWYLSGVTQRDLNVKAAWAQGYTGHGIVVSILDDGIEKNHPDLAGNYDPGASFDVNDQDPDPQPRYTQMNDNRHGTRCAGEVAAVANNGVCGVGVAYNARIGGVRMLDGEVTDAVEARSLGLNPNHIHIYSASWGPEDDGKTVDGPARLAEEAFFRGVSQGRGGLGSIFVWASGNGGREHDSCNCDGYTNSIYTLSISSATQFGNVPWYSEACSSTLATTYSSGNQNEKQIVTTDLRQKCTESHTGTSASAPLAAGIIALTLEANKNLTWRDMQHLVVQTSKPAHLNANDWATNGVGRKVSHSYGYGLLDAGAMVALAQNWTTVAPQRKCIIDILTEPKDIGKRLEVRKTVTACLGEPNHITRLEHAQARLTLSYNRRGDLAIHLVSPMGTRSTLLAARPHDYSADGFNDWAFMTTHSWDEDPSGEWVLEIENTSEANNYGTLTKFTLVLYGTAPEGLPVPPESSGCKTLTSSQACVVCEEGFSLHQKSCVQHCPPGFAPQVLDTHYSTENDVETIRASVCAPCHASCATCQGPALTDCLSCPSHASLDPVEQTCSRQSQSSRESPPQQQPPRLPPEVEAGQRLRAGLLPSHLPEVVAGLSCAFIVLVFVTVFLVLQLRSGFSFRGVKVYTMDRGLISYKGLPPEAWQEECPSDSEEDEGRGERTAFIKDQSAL
Sequence of N-terminal Xaa-Pro-Lys N-methyltransferase 1 (Homo sapiens) (Q9BV86 whole entry, looked up): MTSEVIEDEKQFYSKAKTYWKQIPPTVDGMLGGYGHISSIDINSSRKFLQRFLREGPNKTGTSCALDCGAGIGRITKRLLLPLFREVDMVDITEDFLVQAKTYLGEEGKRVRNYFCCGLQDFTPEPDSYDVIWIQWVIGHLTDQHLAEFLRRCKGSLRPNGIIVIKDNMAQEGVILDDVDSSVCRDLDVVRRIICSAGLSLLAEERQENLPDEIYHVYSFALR

For the compound `CNC[C@H](O)c1cccc(O)c1`, the Potency entry in assay [1] and in [2] was “inactive” in each case.
Turning to `Cn1cnc([N+](=O)[O-])c1Sc1ncnc2nc[nH]c12`, the Potency was 1.34 µM (active) in assay [3] and 4.24 µM (active) in [7]. In addition, the Potency entry (in [4]; in [5]; in [6]; in the assay with Furin (Homo sapiens); in [1]; in [2]) was “inactive” in each case.
On to `CCc1cncnc1N1CCN(Cc2nc3ccc(C(F)(F)F)cc3[nH]2)CC1`, for which the Potency result in assay [1] and in [2] was “inactive” throughout.
For `O=c1n(CCCN2CCN(c3cccc(Cl)c3)CC2)nc2ccccn12`, the Potency is 24.1 µM (active) in the assay with Furin (Homo sapiens), 26.7 µM (active) in assay [1] and 26.7 µM (active) in assay [2].
As to `OC[C@H](Cc1ccccc1)Nc1nc(Oc2ccc3c(c2)CCC3)nc2c1ncn2Cc1ccc(-c2ccccc2)cc1`, the Potency entry in assay [8], in assay [9], in assay [4], in [5], in assay [10] and in assay [11] was “inactive” in each case. For the same compound, the Potency result in [2] is “inactive”.
Regarding `O=C(C1CC1)N1CC[C@@H](Cn2c(-c3ccc(-c4ccc5occc5c4)cc3)nc3cnccc32)C1`, the Potency with Furin (Homo sapiens) was 15.2 µM (active); in assay [12] it was 24.1 µM (active); in assay [2] it was 10.8 µM (active).
Regarding `COc1cccc2cc(-c3nc(C4CCC(C(=O)O)CC4)n4ncnc(N)c34)[nH]c12` (configuration not stated), the Potency result in [13], in [9], in assay [3], in assay [4], in assay [5] and in [7] was “inactive” throughout. Also, the figures for the Potency in [14], in [15] and in assay [11] were 2.08 µM (active), 10.4 µM (active) and 10.5 µM (active), respectively.
Regarding `N=c1nc(N2CCCCC2)cc(N)n1O`, in assay [1], the Potency entry is “inactive”.
Consider `COc1cc(Nc2ncc3c(n2)-c2ccc(Cl)cc2C(c2c(F)cccc2OC)=NC3)ccc1C(=O)O`, for which the Potency in assay [13] is 20.8 µM (active); in assay [3], 0.147 µM (active); in [16] it was 0.233 µM (active); in assay [6] it was 18.5 µM (active). The Potency result in assay [8], in assay [4], in assay [5], in assay [10], in assay [15] and in assay [7] was “inactive” each time. The Potency entry in assay [2] was “inactive”.
Consider `COc1ccccc1-c1cccc(-c2c(O)c3cc(C#N)c(Cl)cc3[nH]c2=O)c1`, for which the Potency result (with Furin (Homo sapiens); in [12]) was “inactive” in each case. The Potency in assay [2] was 49.4 µM (active).
In the case of `CC(C)c1onc(-c2c(Cl)cccc2Cl)c1COc1ccc(/C=C/c2cccc(C(=O)O)c2)c(Cl)c1`, the Potency with Furin (Homo sapiens) is 8.55 µM (active); in assay [12], 24.1 µM (active); in [2], 6.7 µM (active).
Turning to `Cc1cc2c(C(C)C)c(O)c(O)c(C=O)c2c(O)c1-c1c(C)cc2c(C(C)C)c(O)c(O)c(C=O)c2c1O`, in assay [1], the Potency was 0.377 µM (active).
For `CCCCNc1cc(C(=O)O)cc(S(N)(=O)=O)c1Oc1ccccc1`, the values for the Potency (in [17]; in the assay with Furin (Homo sapiens); in assay [1]) were 50.1 µM (active), 27 µM (active) and 29.9 µM (active), respectively. The Potency result in [12] is “inactive”.

These data come from PubChem BioAssay (NCATS).
